Assay [1] in a line: cAMP Responsive Elements (CRE) small molecule antagonists, cell-based qHTS assay: qHTS cell viability counter screen (AID 2060913). Note: nearly all actives have a fitted effect of over 40% in size. The gist of the method:
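HEK293T CRE-bla, 2,000 cells/well, 18 h preincubation; cpd in DMSO + NKH477 0.25 uM final, 3 h 37 C/5% CO2; LiveBLAzer 2 h RT, then CellTiter-Glo 30 min RT, luminescence.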
(In general: Quantitative high-throughput screening tests each substance at several concentrations.)

Assay [2] can be described thus: cAMP Responsive Elements (CRE) small molecule agonists, cell-based qHTS assay: qHTS cell viability counter screen (AID 2060914).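 Note: viability read after 3 h of compound exposure; nearly all actives have a fitted effect of over 50% in size.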 The gist of the method:
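HEK 293T CRE-bla; DMEM + 10% dialyzed FBS, 25 mM HEPES; 18 h pre-incubation; compound 3 h, 37 °C/5% CO2; CellTiter-Glo added after reporter read; luminescence after 30 min RT.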

Records with an inconclusive call do not appear. Values without a mark were called inactive. The source made the active and inactive calls. Calls come from the whole dose curve; as a rule, active = well fitted cell-killing curve with a large enough effect in the repeat runs; inconclusive = weak or mixed curves, or effect the other way; inactive = flat fitted curve, though single readings scatter.
% is set by controls: 0 for no effect and ±100 for the full control effect.

Consider `CCNc1cc(O)ccc1C`, for which the Potency entry in assay [1] and in assay [2] was “inactive” throughout.

As for `CC(Cl)COP(=O)(OCC(C)Cl)OCC(C)Cl` (stereo not given), the Potency result in assay [1] and in assay [2] was “inactive” in each case.

As for `c1ccc(Nc2ccccc2)cc1`, the Potency entry in assay [1] and in assay [2] was “inactive” each time.

On to `CCOC(=O)[C@H](CCc1ccccc1)N[C@H]1CS[C@H](c2cccs2)CN(CC(=O)O)C1=O`, for which the Potency entry in assay [1] and in assay [2] was “inactive” in each case.

`CC(C)OP(=O)(CP(=O)(OC(C)C)OC(C)C)OC(C)C`: the Potency entry in assay [1] and in assay [2] was “inactive” each time.

On to `C#C[C@]1(OC(C)=O)CC[C@H]2[C@@H]3CCC4=C/C(=N/O)CC[C@@H]4[C@H]3CC[C@@]21CC`, for which the Potency result in assay [1] and in assay [2] was “inactive” each time.

On to `COC(C)(C)CCO`, for which the Potency result in assay [1] and in assay [2] was “inactive” throughout.

For `C=CC(=O)OCCC(=O)O`, the Potency result in assay [1] and in assay [2] was “inactive” in each case.

As to `CCCCCCCCCCOC(=O)c1ccccc1C(=O)OCCCCCCCC`, the Potency result in assay [1] and in assay [2] was “inactive” throughout.

Turning to `O=C(O)Cc1ccc(Cl)cc1Cl`, the Potency entry in assay [1] and in assay [2] was “inactive” throughout.

For the molecule `CC1OC(=O)C(C)OC1=O` (stereo not given), the Potency entry in assay [1] and in assay [2] was “inactive” each time.

Take `CCCCCCCCCCCCCC(=O)OCC(O)CO` (stereo not given): the Potency entry in assay [1] and in assay [2] was “inactive” in each case.

Consider `CCCCCCNC(=O)n1cc(F)c(=O)[nH]c1=O`, for which the Potency entry in assay [1] and in assay [2] was “inactive” each time.

With `CCN(CCCc1ccccc1)CCCc1ccccc1`, the Potency result in assay [1] and in assay [2] was “inactive” in each case.

In the case of `CC(C)c1ccc2cc(C(C)C)ccc2c1`, the Potency entry in assay [1] and in assay [2] was “inactive” throughout.

For the molecule `O=C1CCCCCCCCCCOCCCCO1`, the Potency entry in assay [1] and in assay [2] was “inactive” in each case.

Turning to `CCOC(=O)CC`, the Potency result in assay [1] and in assay [2] was “inactive” throughout.

On to `CCCC(C)C`, for which the Potency result in assay [1] and in assay [2] was “inactive” in each case.

Turning to `CCCNC(C)C(=O)Nc1c(C)csc1C(=O)OC` (stereo not given), the Potency result in assay [1] and in assay [2] was “inactive” in each case.

In the case of `O=C(CCCl)NCCc1ccccc1`, the Potency entry in assay [1] and in assay [2] was “inactive” in each case.

With `CC(C)NNC(=O)c1ccncc1`, the Potency result in assay [1] and in assay [2] was “inactive” each time.

With `C=C(C)CS(=O)(=O)O`, the Potency entry in assay [1] and in assay [2] was “inactive” in each case.

Turning to `C/C=C/C(=O)C1=C(C)C=CCC1(C)C`, the Potency result in assay [1] and in assay [2] was “inactive” in each case.

As to `CO[Si](OC)(OC)c1ccccc1`, the Potency result in assay [1] and in assay [2] was “inactive” throughout.

`CCOC(=O)C(=O)c1csc(NC=O)n1`: the Potency result in assay [1] and in assay [2] was “inactive” each time.

With `O=[N+]([O-])c1ccccc1CCO`, the Potency entry in assay [1] and in assay [2] was “inactive” in each case.

For the molecule `OCC(CBr)(CBr)CBr`, the Potency entry in assay [1] and in assay [2] was “inactive” in each case.

As to `CCN[C@H]1CN(CCCOC)S(=O)(=O)c2sc(S(N)(=O)=O)cc21`, the Potency result in assay [1] and in assay [2] was “inactive” throughout.

For the molecule `Cc1ccc(C(N)=O)cc1N`, the Potency entry in assay [1] and in assay [2] was “inactive” in each case.

`O=C1OC(=O)c2cccc3cccc1c23`: the Potency result in assay [1] and in assay [2] was “inactive” each time.

`CC(C)(C)NCCNC(C)(C)C`: the Potency result in assay [1] and in assay [2] was “inactive” in each case.

Turning to `CCC(C)(C)CC`, the Potency result in assay [1] and in assay [2] was “inactive” in each case.

As to `Cc1ncc(CO)c(C=O)c1O`, the Potency entry in assay [1] and in assay [2] was “inactive” in each case.

Regarding `CCCc1nc2c(C)cc(-c3nc4ccccc4n3C)cc2n1Cc1ccc(-c2ccccc2C(=O)O)cc1`, the Potency entry in assay [1] and in assay [2] was “inactive” each time.

In the case of `CCN(CCO)c1cccc(C)c1`, the Potency result in assay [1] and in assay [2] was “inactive” in each case.

For `CCCCCCCC/C=C\CCCCCCCCCCCC(=O)O`, the Potency entry in assay [1] and in assay [2] was “inactive” in each case.

On to `CO[C@H]1C=CO[C@@]2(C)Oc3c(C)c(O)c4c(O)c(c(/C=N/N5CCN(C)CC5)c(O)c4c3C2=O)NC(=O)/C(C)=C\C=C[C@H](C)[C@H](O)[C@@H](C)[C@@H](O)[C@@H](C)[C@H](OC(C)=O)[C@@H]1C`, for which the Potency result in assay [1] and in assay [2] was “inactive” throughout.

Take `COC(=O)Nc1nc2ccc(C(=O)C3CC3)cc2[nH]1`: the Potency entry in assay [1] and in assay [2] was “inactive” throughout.

For the molecule `O=C(Cl)c1ccc(F)c(Cl)c1`, the Potency entry in assay [1] and in assay [2] was “inactive” throughout.

With `O=c1cc[nH]cc1`, the Potency entry in assay [1] and in assay [2] was “inactive” in each case.

Take `COc1cc2c(Nc3ccc(Br)cc3F)ncnc2cc1OCC1CCN(C)CC1`: the Potency entry in assay [1] and in assay [2] was “inactive” in each case.

Consider `OCc1cc(C(O)CNCCCCCCOCCCCc2ccccc2)ccc1O` (stereo not given), for which the Potency entry in assay [1] and in assay [2] was “inactive” throughout.

With `Nc1nc(Cl)cc(Cl)n1`, the Potency entry in assay [1] and in assay [2] was “inactive” in each case.

As for `CCC1(C)NC(=O)NC1=O` (stereo not given), the Potency result in assay [1] and in assay [2] was “inactive” throughout.

For `Cc1nc2ccccc2n1Cc1ccc(Cl)cc1`, the Potency entry in assay [1] and in assay [2] was “inactive” each time.

As to `c1cc2c3c(c1)ccc1cccc(c13)C2`, the Potency entry in assay [1] and in assay [2] was “inactive” throughout.

For the molecule `COc1cccc2sc(N)nc12`, the Potency result in assay [1] and in assay [2] was “inactive” each time.

`Cc1cccc(C(=O)O)c1`: the Potency result in assay [1] and in assay [2] was “inactive” in each case.

On to `Nc1ccc(S(=O)(=O)Nc2ccnn2-c2ccccc2)cc1`, for which the viability change, negative = cytotoxic in assay [1] was 5.89% [at 18.9 µM]. For the same molecule, the activity change, negative = cytotoxicity in assay [2] is 8.29% [at 18.9 µM].

In the case of `COc1ccc(C(=O)N2CCN(CC(=O)N3CCOCC3)CC2)cc1`, the Potency entry in assay [1] and in assay [2] was “inactive” throughout.

`CCNc1nc(N)nc(Cl)n1`: the Potency result in assay [1] and in assay [2] was “inactive” in each case.

Regarding `CC(=O)O[C@]1(C(C)=O)CC[C@H]2[C@@H]3C=C(C)C4=CC(=O)CC[C@]4(C)[C@H]3CC[C@@]21C`, the Potency result in assay [1] and in assay [2] was “inactive” throughout.

Turning to `Cc1cc(C)c(N)c(Cl)c1`, the Potency result in assay [1] and in assay [2] was “inactive” each time.

Regarding `CC(=N\O)/C(C)=N/O`, the Potency entry in assay [1] and in assay [2] was “inactive” in each case.

As to `C=CCN1C[C@H](C(=O)N(CCCN(C)C)C(=O)NCC)C[C@@H]2c3cccc4[nH]cc(c34)C[C@H]21`, the Potency entry in assay [1] and in assay [2] was “inactive” in each case.
